# Screens from PubChem BioAssay.
# Compounds with a hit are over-represented: about 4.2% of the library has one in this group of screens.
# uPA generation = inhibitors of cell surface uPA generation | Potency, µM (doses to about 38.3 µM), actives largely listed as inhibitors | AID 540303 | 330,000 tested, 0.31% active | cell surface uPA generation assay, qHTS; active = well fitted inhibition curve with a large enough effect; inconclusive = small, poorly fitted or top-dose-only effect; inactive = no such curve, though single readings can be large or run the other way; tested in mouse RAW 264.7 cells; also: nearly all actives have a fitted effect of over 55% in size
# ClpP mod = qHTS Assay for Activators of ClpP. ATP-dependent Clp protease proteolytic subunit (Bacillus subtilis (strain 168)), P80244. Potency, µM (highest dose often 57.5 µM). purified B. subtilis ClpP, FRET peptide cleavage, 20 min. 340,000 tested, 1.9% active. AID 651965, 2013; active = well fitted falling curve with a large enough effect; inconclusive = small, poorly fitted or top-dose-only effect; inactive = no such curve, though single readings can be large or run the other way; also: the source files actives as falling curves though it sought activators and does not explain the sign; nearly all actives have a fitted effect of over 65% in size
# Target sequence (P80244 whole entry, looked up): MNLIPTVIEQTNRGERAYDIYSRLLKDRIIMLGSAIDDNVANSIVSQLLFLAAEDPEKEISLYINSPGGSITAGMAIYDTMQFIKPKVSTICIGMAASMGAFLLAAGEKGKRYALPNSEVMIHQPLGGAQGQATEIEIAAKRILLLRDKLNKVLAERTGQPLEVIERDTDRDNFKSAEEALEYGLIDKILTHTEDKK
#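 ClpP 10 microg/mL final, pH 8 Tris/KCl buffer with BSA, glycerol, Tween-20; compound pinned in; FRET-FV substrate; RT 20 min; Ex320/Em430; ΔFRET vs ADEP 5.8 microM, DMSO, no enzyme.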
# Sfp PPTase inh = inhibitors of Bacillus subtilis Sfp phosphopantetheinyl transferase; Biochemical Sfp PPTase activity, qHTS; Potency, µM, hits mostly inhibitors; 310,000 tested, 3.5% active; AID 1490;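 also: the enzyme is Sfp with the accession as filed and its product quenches rhodamine fluorescence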
#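 Sfp 15 nM + cpd, 15 min RT; start w/ rhodamine-CoA 5 uM, BHQ-2-YbbR 12.5 uM (final); 50 mM Hepes pH 7.6, 10 mM MgCl2, 0.01% NP-40, 0.01% BSA; read 525/598 nm at 0 and 30 min.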
# TCR act = activators of T cell receptors | AID 504894 | Potency, µM (highest dose often 9.22 µM), usual class: activators | primary human leukocytes, anti-CD3, IL-2 HTRF, 48 h | 330,000 tested, under 10 active
#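 Activity was scored as IL-2 release from primary human leukocytes given only a TCR signal (a-CD3 beads) plus compound for 48 hr. Detection used a two-antibody HTRF format read at 665nm.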
# Numbers stand for hits; i = inactive; ? = inconclusive; nt = no result given; ! = not confirmed by another sample. Unless noted, calls follow the shape of the dose curve; as a rule, active = well fitted curve in the direction sought with a large enough effect; inconclusive = small, poorly fitted or top-dose-only effect, or another doubt; inactive = no such curve, though single readings can be large; an effect the other way counts as inactive or inconclusive.
SMILES,uPA generation,ClpP mod,Sfp PPTase inh,TCR act
O=C(Nc1cccc(Cl)c1Cl)c1cc2nc(-c3ccc4c(c3)OCO4)cc(C(F)(F)F)n2n1,nt,i,nt,nt
CN1C(CCl)Nc2cc(Cl)c(S(N)(=O)=O)cc2S1(=O)=O (stereo not drawn),i,14µM,i,i
CS(=O)(=O)Nc1cccc(-c2ccc3ncnc(Nc4ccccc4)c3c2)c1,nt,nt,i,nt
Cc1c(C(=O)OCC(=O)NCCN2C(=O)CSC2=O)oc2c1ccc1ccccc12,i,32µM,i,i
COc1ccc(/C=C2/C(=O)N(c3ccccc3)N=C2C)cc1Br,i,nt,50.1µM,i
COc1cc(Cn2c(N)c(C#N)c3nc4ccccc4nc32)cc(OC)c1,i,32µM,i,i
CSc1nn(CCc2ccncc2)c(=S)s1,i,i,50µM,i
C[N+]1(CC(=O)c2ccc(-c3ccccc3)cc2)CCOCC1,nt,i,nt,nt
c1ccc(CCN(Cc2ccccc2)C2CCN(C3CCCC3)CC2)cc1,i,nt,50.1µM,i
COc1ccc(C(=O)c2ccccc2)c(O)c1O,nt,nt,56µM,nt
COc1ccc2c(c1)C(C)=CC(C)(C)N2S(=O)(=O)c1ccc(Br)cc1,i,nt,i,i
O=C(NCC1CCCO1)C1c2ccccc2Oc2ccccc21 (stereo not drawn),i,nt,i,i
C(=NOCCc1ccccc1)c1ccccn1,i,nt,nt,i
CCc1ccc(CNC(=O)c2cnc3sc(N(CC)CC)nn3c2=O)cc1,nt,12.6µM,nt,nt
O=C(c1ccc(F)cc1)N1CCC(C(=O)N2CCN(S(=O)(=O)c3cccc(Cl)c3)CC2)CC1,i,i,nt,i
Cc1ccc(NC(=O)CSc2nc(O)cc(=O)n2-c2ccc(C)cc2)cc1,i,i,i,i
Cc1ccc(CNC(=O)[C@H](C)[C@H]2C[C@]2(C)[C@H](NC(=O)OCc2ccccc2)c2ccccc2)o1,i,i,50µM,i
Cc1cc(-c2ccccc2)c(C#N)c(=S)[nH]1,i,i,28µM,i
O=C(CSc1n[nH]c(=O)n1Cc1ccccc1)Nc1ccc(F)c(F)c1F,i,nt,?,i
O=C(NNS(=O)(=O)c1ccccc1)c1cccc(F)c1,i,i,35µM,i
CCOC(=O)N[C@H](Cc1c[nH]c2ccccc12)C(=O)Nc1cccc(Cl)c1,nt,i,nt,nt
Cc1ccc(-c2cc(C(=O)N/N=C/c3cccnc3)c3ccccc3n2)cc1C,10µM,i,nt,i
CC1CCc2c(sc3nnn(CC(=O)Nc4ccccc4Cl)c(=O)c23)C1 (stereo not drawn),nt,i,nt,nt
CCSC1=N/C(=C\c2ccc(C(=O)O)cc2)C(=O)S1,i,i,?,i
CCOC(=O)c1c(NC(=O)c2ccc(Br)cc2)sc2c1CCCC2,nt,i,nt,nt
SMILES,uPA generation,ClpP mod,Sfp PPTase inh,TCR act
CC(=O)Nc1nc2n(n1)C(c1ccc(F)cc1)C=C(c1ccccc1)N2 (stereo not drawn),i,?,35µM,i
CC(C)(C)CC(C)(C)c1ccc(OCCOCC[N+](C)(C)Cc2ccccc2)cc1,?,i,40µM!,i
Cc1ccc(-c2ccc(C(=O)Nc3cccc(F)c3)o2)c2ccccc12,i,i,71µM,i
COc1cccc(/C=N/Nc2ncnc(Cl)c2N)c1O,i,i,i,i
COc1ccc(Oc2ncc3nc(CCc4ccccc4)c(=O)n(C[C@H]4CCCO4)c3n2)cc1,nt,nt,i,nt
Cc1cc(C2=NNC(=NCCc3ccccc3)SC2)c(C)n1CC1CCCO1 (stereo not drawn),i,nt,50.1µM,i
CCCSC1=C(C#N)C(c2ccc(OC)cc2)C2=C(CC(C)(C)CC2=O)N1 (stereo not drawn),i,i,i,i
CN(C)c1ccc(-c2ccc3ccccc3n2)cc1,nt,i,nt,nt
C=CCOC(=O)C(=O)/C=C/c1coc2ccccc2c1=O,i,i,45µM,i
COc1ccc(CNc2oc(/C=C/c3cccc(OC)c3)nc2C#N)cc1,nt,i,nt,nt
Nc1nn(-c2ccccc2)c(N)c1N=Nc1cccc(F)c1,1.41µM,i,i,i
CCc1ccc(C2C(C#N)=C(N)SC(N)=C2C#N)cc1,i,i,?,i
Cc1cccc(NC(=S)NNC(=S)NCc2ccccc2)c1,nt,i,79µM,i
Cc1ccc(-c2cc(C(=O)NCc3ccccn3)c3ccccc3n2)cc1C,i,32µM,?,i
COc1ncc2nc(C)c(=O)n(C)c2n1,nt,nt,i,nt
O=C(CCCc1ccccc1)N1CCN(C2CCCCC2)CC1,i,i,i,nt
